Source: PubChem (National Center for Advancing Translational Sciences (NCATS))
Compounds with a hit are over-represented: about 2.4% of the library has one in this group of screens.
D2 ag-1 – Beta-Arrestin HTS for Positive Allosteric Modulators of the Human D2 Dopamine Receptor: Agonists | activation, % (concentration not given with the values) | DiscoveRx PathHunter D2 beta-arrestin, luminescence, 90 min; 100% = 57 uM dopamine signal | 360,000 tested, 0.084% active | D(2) dopamine receptor (Homo sapiens), P14416 | AID 624465, 2012; in the data active = activation above about 40%; inconclusive = between about 15% and that limit
Target sequence (P14416 whole entry, looked up): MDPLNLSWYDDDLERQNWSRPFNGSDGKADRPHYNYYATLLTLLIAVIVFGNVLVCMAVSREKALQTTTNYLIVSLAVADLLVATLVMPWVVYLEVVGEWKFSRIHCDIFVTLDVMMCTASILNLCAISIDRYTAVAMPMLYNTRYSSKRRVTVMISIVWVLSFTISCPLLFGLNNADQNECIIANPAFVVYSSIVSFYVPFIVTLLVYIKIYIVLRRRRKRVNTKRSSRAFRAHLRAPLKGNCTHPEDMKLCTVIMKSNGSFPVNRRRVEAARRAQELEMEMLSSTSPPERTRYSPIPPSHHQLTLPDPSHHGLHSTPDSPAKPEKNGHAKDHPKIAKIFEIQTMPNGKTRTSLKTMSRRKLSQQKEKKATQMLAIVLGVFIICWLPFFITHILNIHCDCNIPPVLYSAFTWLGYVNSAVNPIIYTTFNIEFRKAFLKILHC
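DiscoveRx PathHunter D2 beta-arrestin cells (2,100/well) attached overnight, then compound-stimulated 90 min at 37 C in HBSS/10 mM HEPES/0.1% Tween-20 buffer; beta-galactosidase complementation read by luminescence after 1 h at ambient temperature. Dopamine 57 uM final (EC100) as control.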
D2 PAM-1 – HTS Assay for Positive Allosteric Modulators of the Human D2 Dopamine Receptor: Primary Screen for Potentiators; potentiation, % at 10 µM; 340,000 tested, 0.34% active; HEK293 T-REx D2, calcium flux, EC20 dopamine potentiation;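 active = potentiation over 3 SD above the plate norm, cut at about 30% in these data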
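Cells plated with tetracycline inducer and held overnight at 30 C; calcium dye loaded 30–90 min at room temperature; baseline taken, compound added and read 180 s; EC20 dopamine then added and read 180 s.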
D2 ag-2 – HTS Assay for Allosteric Agonists of the Human D2 Dopamine Receptor: Primary Screen for Agonists; activation, % at 2 µM; 340,000 tested, 0.53% active; D(2) dopamine receptor (Homo sapiens), P14416; HEK293 T-REx D2 cells, calcium flux agonist mode;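 active = activation over 3 SD above normal in the single-dose calcium agonist read, cut at about 30% in these data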
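HEK293 Trex D2 cells, tetracycline-induced, o/n 30 C 5% CO2; no-wash Ca dye, RT 30–90 min; 10-cycle baseline, 23 nl cpd added, kinetic Ca read 180 s; agonist hits = positive Ca response.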
D2 antagonist – HTS Assay for Allosteric Antagonists of the Human D2 Dopamine Receptor: Primary Screen for Antagonists. D(2) dopamine receptor (Homo sapiens), P14416. HEK293 TREx D2 cells, calcium flux, dopamine EC80. inhibition, % at 10 µM. 340,000 tested, 2% active; in the data active = inhibition above about 30%; inactive = below that, where a call was filed
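In this primary screen, negative modulation is detected by tracking calcium flux after an EC80 dopamine challenge in inducible HEK293 T-REx D2 cells preexposed to test compound for 180 s.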
D2 PAM-2 – Beta-Arrestin HTS for Positive Allosteric Modulators of the Human D2 Dopamine Receptor: Potentiators | potentiation, % (no concentration beside the values) | AID 624464, 2012 | D(2) dopamine receptor (Homo sapiens), P14416 | 360,000 tested, 0.23% active | DiscoveRx D2 beta-arrestin cells, luminescence, 90 min; 100% = 57 uM dopamine signal; in the data active = potentiation above about 50%; inconclusive = mostly about 30% to 49%
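D2 cells co-treated with compound plus 50 nM dopamine (EC20) for 90 min at 37 deg C to detect potentiation. Beta-arrestin recruitment was read as enzyme-fragment luminescence after 1 h at ambient temperature. Full response was set by 57 uM dopamine.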
Large screens that a line does not name were inactive.

O=C(NC1CCN(Cc2ccccc2)CC1)c1cn(-c2ccccc2)nc1-c1cccnc1	D2 antagonist 74.7
CCOc1cccc2cc(S(=O)(=O)c3ccccc3F)c(=O)oc12	none (no result: D2 ag-1, D2 antagonist, D2 PAM-2)
S=C(Nc1ccccc1Cl)NC1CCC(NC(=S)Nc2ccccc2Cl)CC1 (configuration not stated)	none (no result: D2 ag-2, D2 antagonist)
CC(C)COP(=O)(OCC(C)C)C(O)c1ccccc1F (configuration not stated)	D2 antagonist 52
COc1ccc(Cl)cc1C(=O)NNC(=S)NC(=O)c1ccc(F)c(F)c1	D2 antagonist 40.4
COc1cc(Br)c(C2CC(=O)Nc3cc4c(cc32)OCCO4)cc1OC (configuration not stated)	none (no result: D2 ag-1, D2 antagonist, D2 PAM-2)
CCOCC(=O)Nc1nc2ccc(OC)cc2s1	none (no result: D2 PAM-1)
CCOc1ccc2c(c1)c(=O)c(C(=O)c1ccc(C)cc1)cn2Cc1ccccc1OC	none (no result: D2 ag-1, D2 antagonist, D2 PAM-2)
COc1ccc(OC)c(/C=C/C(=O)Nc2ccc3c(c2)CCC3)c1	D2 antagonist 49
Cc1nnc(NC(=O)c2ccc(S(=O)(=O)N3CC(C)CC(C)C3)cc2)o1 (configuration not stated)	D2 PAM-1 35
Cc1c(NC(=O)c2ccc(Cl)cc2)cc(C(C)C)c(O)c1S(=O)(=O)c1ccccc1	none (no result: D2 ag-1, D2 antagonist, D2 PAM-2)
CC1CN(CCCCOc2ccc(Cl)c3ccccc23)CC(C)O1 (configuration not stated)	D2 antagonist 58.3
O=C(Nc1ccc(C(F)(F)F)cc1)C1(c2cccs2)CCOCC1	none (no result: D2 ag-1, D2 antagonist, D2 PAM-2)
O=C(Nc1ccccc1OCc1cc(=O)n2ccccc2n1)c1cccc(Br)c1	none (no result: D2 ag-1, D2 antagonist, D2 PAM-2)
CCC(=O)N1CCc2cc(S(=O)(=O)CCC(=O)Nc3ccc(OC)cc3)ccc21	none
COc1ccc(OC)c(S(=O)(=O)N2c3ccccc3CC2C)c1 (configuration not stated)	D2 antagonist 33.0
COC(=O)c1sccc1S(=O)(=O)N(CC(=O)Nc1ccccc1C)c1ccc(Cl)cc1	none (no result: D2 ag-1, D2 antagonist, D2 PAM-2)
COc1ccc(CNC(=O)c2ccc(N3CCCC3)c(NC(=O)NCc3ccc(C)cc3)c2)cc1	none (no result: D2 ag-1, D2 antagonist, D2 PAM-2)
Cc1ccccc1C(=O)Nc1ccc(OCc2cc(=O)n3ccccc3n2)cc1	none (no result: D2 ag-1, D2 antagonist, D2 PAM-2)
Cc1ccccc1C(=O)NNC(=S)NC(=O)c1ccc(Cl)cc1Cl	D2 ag-2 46, D2 antagonist 31
CCOc1ccc(NC(=O)c2sccc2-n2cccc2)cc1	D2 PAM-1 65
CCN1CCN(c2cc(N3CCc4ccccc4C3)c(F)cc2[N+](=O)[O-])CC1	D2 antagonist 62
O=C(CCC1CCCCC1)Nc1ccc(C(=O)c2ccncc2)cc1	D2 antagonist 48
CCOC(=O)N1CCN(Cc2nc3cc([N+](=O)[O-])ccc3n2C(C)C)CC1	none (no result: D2 ag-1, D2 antagonist, D2 PAM-2)
O=C(CCCc1ccccc1)Nc1ccnn1C1CCN(Cc2ccccc2)CC1	D2 antagonist 40.7
O=C(c1cccc(Br)c1)N1CCN(c2ccc(N3CCOCC3)nn2)CC1	D2 antagonist 32.9
CCOc1ccccc1N1CCN(C(=O)NCc2ccc(C)cc2)CC1	D2 PAM-1 32, D2 antagonist 30
Cc1ccc([N+](=O)[O-])cc1N/C=C1\CCCCC1=O	D2 antagonist 52
COc1cccc(OC)c1Oc1ccc(C(F)(F)F)cn1	D2 antagonist 66.1
O=C(O)CCS(=O)(=O)c1cccc2cccnc12	D2 antagonist 31
COc1ccc(CN(C)CC(O)COC(c2ccc(OC)cc2)c2ccc(OC)cc2)cc1 (configuration not stated)	D2 antagonist 39.3
CCC(=O)OCC(=O)Nc1ccc(OC)cc1[N+](=O)[O-]	none
O=C(NCc1nc2ccccc2[nH]1)C1=C[C@H](C2CC2)C[C@H](OCc2ccc(CO)cc2)O1	D2 antagonist 40
CC(C)Cn1c(=O)c2ccccc2n2c(CCC(=O)N3CCN(c4ccccc4)CC3)nnc12	none (no result: D2 ag-1, D2 ag-2, D2 antagonist, D2 PAM-2)
Cc1cc(C)nc(/N=C(\N)Nc2ccc(OCc3ccccc3)cc2)n1	D2 ag-2 63.2, D2 antagonist 69.8
c1ccc(-c2ccccc2OCCCN2CCCCCC2)cc1	D2 antagonist 56
CCOc1ccc(NC(=O)C(C)Sc2nnc3cc(C)c4ccccc4n23)cc1 (configuration not stated)	none (no result: D2 ag-1, D2 antagonist, D2 PAM-2)
Cc1ccc(NC(=O)C2CCN(c3nc4ccccc4nc3C(F)(F)F)CC2)cc1C	none (no result: D2 ag-1, D2 antagonist, D2 PAM-2)
CN(Cc1nc(-c2cccc(Cl)c2)no1)C1CCOCC1	D2 antagonist 46.9
Cc1ccc(-c2nc3c(c(=O)c4ccccc4n3C)c(=O)n2Cc2ccco2)cc1	D2 antagonist 35.6
CC(=O)N1CCc2cc(C(=O)CN3CCN(c4ccccc4F)CC3)ccc21	none
CCN(CC)c1cc(C)c2cc(NC(=O)/C=C/c3ccc(C)cc3)ccc2n1	none (no result: D2 ag-1, D2 antagonist, D2 PAM-2)
Cc1ccccc1N1CCN(CCC(=O)Nc2ccc(F)cc2)CC1	D2 antagonist 78.1
COc1ccc(/C(N)=N/OC(=O)c2cccs2)cc1	none
CN(Cc1ccc(F)cc1)S(=O)(=O)c1nnc(NC(=O)c2ccccc2Cl)s1	none (no result: D2 ag-1, D2 ag-2, D2 antagonist, D2 PAM-2)
Cc1[nH]oc(=O)c1N=Nc1ccccc1	D2 PAM-2 57.2
Cc1cc(=O)n(Cc2ccc(Cl)cc2)c2c1c(C)nn2-c1ccccc1	none (no result: D2 ag-1, D2 antagonist, D2 PAM-2)
COc1ccccc1CNS(=O)(=O)c1c(C)nc2sc(C)cn2c1=O	none (no result: D2 ag-1, D2 antagonist, D2 PAM-2)
Cc1[nH]c(=O)c(C#N)cc1-c1csc(-c2ccccc2)n1	D2 antagonist 38.7
Cc1ccc(C)c(NC(=O)CSc2ccc(S(=O)(=O)N3CCCC3)cn2)c1	D2 antagonist 39
CCC(C)NC(=O)c1ccc(NC(=O)C2=C(C)OCCS2)cc1 (configuration not stated)	D2 antagonist 44
O=C(OCC(=O)N1CCN(c2ccccc2)CC1)c1cccc([N+](=O)[O-])c1	D2 antagonist 30.3
COc1ccc(NC(=O)CSc2ncc(-c3ccc(Cl)cc3)[nH]2)cc1OC	none (no result: D2 ag-1, D2 antagonist, D2 PAM-2)
COc1cc(C(=O)OCc2cc(=O)n3nc(C4CCCCC4)sc3n2)cc(OC)c1OC	none (no result: D2 ag-1, D2 antagonist, D2 PAM-2)
COc1ccccc1NC(=O)c1ccc(NC(=O)COC(=O)C2CCCO2)cc1 (configuration not stated)	D2 antagonist 41.3
COc1cc(/C=C2/SC(=S)N(Cc3ccccc3)C2=O)cc(Cl)c1O	D2 ag-2 71.6
CCOc1ccccc1C(=O)NCc1ccc2c(c1)CCN2C(C)=O	none (no result: D2 ag-1, D2 ag-2, D2 antagonist, D2 PAM-2)
COc1ccc(-n2nc3c(c2NC(=O)C(=O)NCc2ccccc2)CSC3)cc1	none (no result: D2 ag-1, D2 ag-2, D2 antagonist, D2 PAM-2)
CC(=O)Nc1ccc(NC(=O)COC(=O)c2ccccc2SCC(=O)N2CCCC2)cc1	none
